High-throughput results: PubChem BioAssay, The Scripps Research Institute Molecular Screening Center
PLC-gamma1 inh – blocks human PLC-gamma1 enzyme activity. AID 720700. P19174. purified PLC-gamma1, fluorogenic substrate, fluorescence. 370,000 compounds, 0.84% hits. inhibition, % at 12.2 µM; in the data active = inhibition above about 9.5%
PLCb3 inh – blocks human PLC-beta3 enzyme activity. Q01970. Purified PLC-beta3, fluorogenic substrate, fluorescence. inhibition, % at 12.2 µM. 370,000 compounds, 0.18% hits. AID 720704; in the data active = inhibition above about 11%;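 also: 0% = median of compound wells on plate and 100% = full blocker control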
ADAM17 inh – inhibits human ADAM17 | P78536 | recombinant ADAM17, EDANS/DABCYL FRET peptide cleavage | inhibition, % at 6.95 µM | 370,000 compounds, 0.83% hits | AID 720648;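 active = inhibition above the mean of compounds lying between control limits plus 3 SD, set per campaign, cut at about 8.5% in these data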;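 also: 0% = DMSO-only wells as the low control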
ADAM10 inh – ADAM10 inhibition, QFRET primary screen. recombinant ADAM10, EDANS/DABCYL FRET peptide cleavage, 3 h. 370,000 compounds, 0.62% hits. O14672. inhibition, % at 7 µM;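 active = inhibition above a per-campaign cutoff equal to the mean of compounds falling between control-based bounds plus 3 SD, cut at about 20% in these data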;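 also: 0% = DMSO wells while the 100% control is not disclosed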
proKLK7 act – proKLK7 (human) activation, primary screen; activation, % at 7 µM; 370,000 compounds, 0.9% hits; purified proKLK7, EDANS-DABCYL substrate fluorescence; 100% is mature enzyme control, 0% vehicle; P49862;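 active = activation above the mean of all tested compounds plus 3 SD, computed per campaign excluding outliers beyond control limits, cut at about 13% in these data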
Target sequence (P49862 whole entry, looked up): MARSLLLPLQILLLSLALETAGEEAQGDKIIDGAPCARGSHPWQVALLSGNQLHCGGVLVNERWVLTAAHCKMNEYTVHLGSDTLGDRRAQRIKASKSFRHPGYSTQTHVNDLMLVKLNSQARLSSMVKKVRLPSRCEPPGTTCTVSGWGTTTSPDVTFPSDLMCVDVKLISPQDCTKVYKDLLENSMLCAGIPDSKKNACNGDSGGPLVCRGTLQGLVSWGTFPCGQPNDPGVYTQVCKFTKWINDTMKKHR
KLK7 act conf – confirmation of human kallikrein-7 zymogen activators. purified proKLK7, EDANS-DABCYL substrate fluorescence; scaled: vehicle 0, mature enzyme 100. AID 686949. 3,200 compounds, 68% hits. activation, % at 7 µM. shares compounds with proKLK7 act;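 active = activation, as change over the incubation, above the mean of all tested compounds plus 3 SD, cut at about 13% in these data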
EDANS-DABCYL int – fluorescence interference counter-screen for KLK7 activators; shares compounds with proKLK7 act; EDANS-DABCYL substrate fluorescence interference, no enzyme, 4 h; solvent 0%, active enzyme control 100%; activation, % at 7 µM; 3,200 compounds, 80% hits; AID 686952;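 active = activation above the all-compound mean plus 3 SD, ignoring values outside control-based bounds, cut at about 4.8% in these data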;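 also: value is the 4 h activation minus the activation read at time zero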
Active calls of the source: *. Shown are actives, neighbours in structure and some others; about 2.9% of the full set was active somewhere.

`CC(=O)Oc1c(-c2ccco2)oc2ccccc2c1=O` gave PLC-gamma1 inh inactive, PLCb3 inh inactive, ADAM17 inh -69, ADAM10 inh -190, proKLK7 act 14*, KLK7 act conf 21* and EDANS-DABCYL int 19*.
O=C(COC(=O)c1cc2ccccc2cc1O)Nc1ccccc1F was read as PLC-gamma1 inh -86, PLCb3 inh -122, ADAM17 inh -6, ADAM10 inh -13, proKLK7 act 14*, KLK7 act conf 15* and EDANS-DABCYL int 13*.
For CCOC(=O)c1cc(C)[nH]c(=O)c1C#N the results were PLC-gamma1 inh inactive, PLCb3 inh inactive, ADAM17 inh inactive, ADAM10 inh inactive, proKLK7 act 42*, KLK7 act conf 65* and EDANS-DABCYL int 74*.
CCN(CC)C(=O)CC[C@@H]1CC[C@]2(CCCN(S(=O)(=O)c3ccccc3)C2)O1 was read as PLC-gamma1 inh 2, PLCb3 inh 2, ADAM17 inh -1, ADAM10 inh -1 and proKLK7 act 1.
Screening COc1ccc(-c2c(C)oc3c(CN4CCOCC4)c(O)ccc3c2=O)cc1 returned PLC-gamma1 inh inactive, PLCb3 inh inactive, ADAM17 inh -406, ADAM10 inh inactive, proKLK7 act 67*, KLK7 act conf 24* and EDANS-DABCYL int 32*.
Screening CC1=CC(c2ccccc2)n2nc(N3C(=O)c4ccccc4C3=O)nc2N1 (stereo not given) returned PLC-gamma1 inh inactive, PLCb3 inh inactive, ADAM17 inh -472, ADAM10 inh inactive, proKLK7 act 17*, KLK7 act conf 8 and EDANS-DABCYL int 8.0*.
For C#CCn1c(=NC(=O)c2sc3ccccc3c2Cl)sc2cc(S(N)(=O)=O)ccc21 the results were PLC-gamma1 inh -60, PLCb3 inh -72, ADAM17 inh -11, ADAM10 inh -23, proKLK7 act 30*, KLK7 act conf -1 and EDANS-DABCYL int 2.
For CC(=O)c1cc(C)ccc1OC(=O)c1cccc2nc(C)oc12 the results were PLC-gamma1 inh -22, PLCb3 inh -28, ADAM17 inh -24, ADAM10 inh -74, proKLK7 act 13*, KLK7 act conf 2 and EDANS-DABCYL int 1.
COc1ccccc1N1C(=O)C2C(C(=O)c3ccccc3)=NN(c3ccc(Br)cc3)C2C1=O (stereo not given) was read as PLC-gamma1 inh -67, PLCb3 inh -105, ADAM17 inh -3, ADAM10 inh 1, proKLK7 act 18*, KLK7 act conf -226 and EDANS-DABCYL int -164.
`CCOC(=O)Nc1ccc2c(c1)[C@@]1(CC(=O)N(CC(C)C)C1c1ccccc1)C(=O)N2C` (stereo not given in full) gave PLC-gamma1 inh -6, PLCb3 inh -5, ADAM17 inh -3, ADAM10 inh -7 and proKLK7 act 0.
Screening NC(=O)c1ccc(NC(=O)c2ccc(COc3ccccc3Br)cc2)cc1 returned PLC-gamma1 inh -1, PLCb3 inh -7, ADAM17 inh 1, ADAM10 inh -5 and proKLK7 act 0.
For CCCCN(C)C1=Nc2cccc3cccc1c23 the results were PLC-gamma1 inh -385, PLCb3 inh inactive, ADAM17 inh -40, ADAM10 inh -123, proKLK7 act 60*, KLK7 act conf 12 and EDANS-DABCYL int 12*.
For CC(C)CC(C(=O)Oc1ccc2c3c(c(=O)oc2c1)CCC3)N1C(=O)c2ccccc2C1=O (stereo not given) the results were PLC-gamma1 inh -79, PLCb3 inh -106, ADAM17 inh -175, ADAM10 inh inactive and proKLK7 act -1.
`COc1cc(CN2CCCC(C(=O)Nc3cccc(-n4cccn4)c3)C2)ccc1F` (stereo not given) gave PLC-gamma1 inh 0, PLCb3 inh 0, ADAM17 inh 3, ADAM10 inh -2 and proKLK7 act 0.
For N#CCSc1nc(-c2ccccc2)cs1 the results were PLC-gamma1 inh 1, PLCb3 inh 2, ADAM17 inh -1, ADAM10 inh -2 and proKLK7 act 0.
Screening O=c1nc2ccc(Cl)cn2c2ccc(S(=O)(=O)N3CCOCC3)cc12 returned PLC-gamma1 inh inactive, PLCb3 inh inactive, ADAM17 inh -496, ADAM10 inh inactive, proKLK7 act 20*, KLK7 act conf 70* and EDANS-DABCYL int 78*.
Screening C=CCOC(=O)N1CCN(C(=O)c2ccc3nc(C)n(C4CCCC4)c3c2)CC1 returned PLC-gamma1 inh 6, PLCb3 inh 7, ADAM17 inh 1, ADAM10 inh 1 and proKLK7 act 0.
CCOC(=O)C1CCN(C(=O)c2cc3c(s2)-c2ccccc2OC3)CC1 was read as PLC-gamma1 inh inactive, PLCb3 inh inactive, ADAM17 inh inactive, ADAM10 inh inactive, proKLK7 act 14*, KLK7 act conf -91 and EDANS-DABCYL int -138.
`CCC[n+]1c2ccccc2cc2ccccc21` gave PLC-gamma1 inh -95, PLCb3 inh -137, ADAM17 inh -267, ADAM10 inh inactive, proKLK7 act 77*, KLK7 act conf 73* and EDANS-DABCYL int 81*.
Screening O=C(NC1CCCCN(Cc2ccc(OC(F)(F)F)cc2)C1=O)c1ccc(F)c(F)c1 (stereo not given) returned PLC-gamma1 inh 1, PLCb3 inh -1, ADAM17 inh 0, ADAM10 inh 1 and proKLK7 act 0.
COC(=O)[C@H](CC(C)C)N(Cc1cn(Cc2ccc(C)cc2)nn1)S(=O)(=O)c1ccccc1Br was read as PLC-gamma1 inh 1, PLCb3 inh 0, ADAM17 inh 5, ADAM10 inh 11 and proKLK7 act 1.
Cc1cc(C)nc(SCCN(C)C)n1 was read as PLC-gamma1 inh 3, PLCb3 inh 4, ADAM17 inh -2, ADAM10 inh 4 and proKLK7 act 0.
O=C(Cc1ccccc1)Nc1ccc2oc(-c3cccnc3)nc2c1 was read as PLC-gamma1 inh inactive, PLCb3 inh inactive, ADAM17 inh -162, ADAM10 inh inactive, proKLK7 act 22*, KLK7 act conf -10 and EDANS-DABCYL int -9.
`COc1c(C)cc(C(=O)C2CCCN(C(=O)c3cc(C)n(C)n3)C2)cc1C` (stereo not given) gave PLC-gamma1 inh -2, PLCb3 inh -11, ADAM17 inh -7, ADAM10 inh 5 and proKLK7 act 0.
COc1cc2c(cc1NC(=O)CSc1nnc(-c3ccccc3F)n1-c1ccc(C)cc1)oc1ccccc12 was read as PLC-gamma1 inh 0, PLCb3 inh 0, ADAM17 inh 2, ADAM10 inh -13 and proKLK7 act 0.
